Consider 40 compounds from PubChem BioAssay (EPA / NIEHS).

The AC50 is the concentration giving half of the maximal activity seen.

Active and inactive are the calls of the source. How the source made its calls: active means hit-call score of the fitted dose curve at least 0.9, where 1 is the maximum; inconclusive means response in the unintended direction; inactive means score below 0.9.

The nature of this assay: Tanguay_ZF_120hpf_ActivityScore_legacy: (Legacy) Oregon State University Tanguay Lab 120 Hour Post-fertilization zebrafish Assay Score for Activity (AID 2283742).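 On AC50: static exposure from 6 hpf until 120 hpf at 28 °C.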 The procedure:
Tanguay_ZF_120hpf_legacy is a whole embryo, multiplexed endpoint assay using zebrafish larvae exposed for 120 hours post fertilization on a 96-well plate.Tanguay_ZF_120hpf_ActivityScore_legacy is one of one assay component(s) measured or calculated from the Tanguay_ZF_120hpf_legacy assay. It is designed to make measurements of developmental malformations and mortality as detected with brightfield microscopy and combines scoring from 18 other assay components measuring more specific morphologies.Data from the assay component Tanguay_ZF_120hpf_ActivityScore_legacy was analyzed into 1 assay endpoints. This assay endpoint, Tanguay_ZF_120hpf_ActivityScore_legacy, was analyzed in the positive analysis fitting direction relative to DMSO as the negative control and baseline of activity. Using a type of morphology reporter, gain-of-signal activity can be used to understand changes in developmentals as they relate to the whole embryo. To generalize the intended target to other relatable targets, this assay endpoint is annotated to the zebrafish development intended target family, where the subfamily is embryonic morphogenesis and mortality.
Zebrafish husbandry: Tropical 5D wild-type adult zebrafish were housed in at an approximate density of 1000 per 100 gallon tank at the Sinnhuber Aquatic Research Laboratory, Oregon State University, Corvallis, OR. Each tank was kept at standard laboratory conditions of 28C on a 14-h light/10-h dark photoperiod in fish water consisting of reverse osmosis water supplemented with a commercially available salt (Instant Ocean). Spawning funnels were placed into the tanks the night prior, and embryos were collected and staged. To increase bioavailability, the chorion was enzymatically removed using pronase (63.6mg/ml, >/= 3.5U/mg, Sigma-Aldrich: P5147) at 4 hours post fertilization (hpf) using a custom automated dechorionator.Chemical exposures: Six hpf dechorionated embryos were placed 1 embryo per well in a 96-well plate prefilled with 90 ul of EM using automated embryo placement systems (AEPS). Ten microliters of each row of dilution plate 2 was added to 2 exposure plates. The final DMSO concentration used was 0.64% (vol/vol). Thirty-two embryos were also exposed to 5uM trimethyltin chloride (positive control). Plates were sealed to prevent evaporation and foil covered to reduce light exposure and kept in a 28C incubator. Embryos were statically exposed until 120 hpf. At 24 hpf, embryos were assessed for photomotor response using a custom photomotor response analysis tool (PRAT) and for developmental toxicity endpoints (MO24: mortality at 24 hpf, DP: developmental progression, SM: spontaneous movement, and NC: notochord distortion). At 120 hpf, locomotor activity was measured using Viewpoint Zebralab and assessed for 18 endpoints. Zebrafish acquisition and analysis program (ZAAP), a custom program designed to inventory, acquire, and manage zebrafish data, was used to collect developmental endpoints as either present or absent (i.e., binary responses were recorded). If mortality occurred for an embryo (at either 24 or 120 hpf), the non-mortality endpoints were not measured.
Regarding `Clc1ccc(C(Cl)(Cl)Cl)cc1`, the call was inactive. `C1CC2OC2CC1C1CO1` (stereo not given): the compound was classed as inactive.

On to `CCOP(=S)(OCC)SCSC(C)(C)C`, for which the compound was called inactive. For the compound `Nc1ccc(-c2ccc(N)cc2)cc1`, the call was inactive. For `O=S(=O)(O)C(F)(F)C(F)(F)C(F)(F)C(F)(F)C(F)(F)C(F)(F)F`, the AC50 was 36.6 µM (active).

Take `Cc1cc2c3c(c1)C(c1ccccc1)=N[C@@H](NC(=O)c1ccncc1)C(=O)N3CC2`: the result was inactive. On the same count and under the same terms, the result for `COS(=O)(=O)OC` reads “inactive”; that for `C=CC(=O)NCNC(=O)C=C`, “inactive”; that for `ClC1=C(Cl)[C@]2(Cl)[C@@H]3[C@@H](Cl)[C@H]4O[C@H]4[C@@H]3C1(Cl)C2(Cl)Cl`, “inactive”. With `CCCCCCOC(=O)c1ccccc1C(=O)OCCCCCC`, the compound was called inactive. Take `CC(C)(c1ccccc1)c1ccc(O)cc1`: the AC50 is 27 µM (active). For `CCCCCCCCOC(=O)c1ccccc1C(=O)OCCCCCCCC`, the compound was classed as inactive.

As to `CC(c1ccc(O)cc1)(c1ccc(O)cc1)c1ccc(O)cc1`, the result was inactive. In the case of `Cc1cccc([N+](=O)[O-])c1`, the outcome was inactive.

As to `CN(C)c1nc(=O)n(C2CCCCC2)c(=O)n1C`, the compound was classed as inactive.

Take `CCOCCOC(C)=O`: the compound was called inactive. `CC(C)C(=O)OCC(C)(C)C(OC(=O)C(C)C)C(C)C` (stereo not given): the concentration at half-maximal activity (AC50) was 27.2 µM (active). As for `CCSC(=O)N(CC)C1CCCCC1`, the compound was called inactive.

On to `O=C(O)C(F)(F)C(F)(F)C(F)(F)C(F)(F)C(F)(F)C(F)(F)C(F)(F)C(F)(F)C(F)(F)F`, for which the call was inactive.

On to `C[C@]12CCC(=O)C=C1CC[C@@H]1[C@@H]2CC[C@@]2(C)[C@H]1CC[C@]2(C)O`, for which the call was inactive. The same measure, in the same setting: as for `CCCCCCCCCc1ccc(O)cc1`, the entry is “inactive”.

As for `Nn1cnnc1`, the compound was called inactive. On to `Cc1ccccc1CO[C@@H]1C[C@@]2(C(C)C)CC[C@]1(C)O2`, for which the outcome was inactive. Take `CCOC(=O)C(O)(c1ccc(Cl)cc1)c1ccc(Cl)cc1`: the result was inactive. Consider `O=C(O)C(F)(F)C(F)(F)C(F)(F)C(F)(F)C(F)(F)F`, for which the compound was called inactive. With `Cc1ccccc1[N+](=O)[O-]`, the result was inactive. Same read-out and setting: the result for `COc1ccc(O)c(C(C)(C)C)c1` reads “inactive”; that for `c1ccc(-c2ccccc2)cc1`, “inactive”.

With `Oc1ccc(C(c2ccc(O)cc2)(C(F)(F)F)C(F)(F)F)cc1`, the AC50 was 45 µM (active). With `NS(=O)(=O)C(F)(F)C(F)(F)C(F)(F)C(F)(F)C(F)(F)C(F)(F)C(F)(F)C(F)(F)F`, the AC50 is 38 µM (active).

Turning to `Cc1cc(-c2ccc(N)c(C)c2)ccc1N`, the compound was called inactive. Turning to `c1cc2ccc3cccc4ccc(c1)c2c34`, the result was inactive. Consider `CC1=C2C[C@H]3[C@@H](CC=C4C[C@@H](O)CC[C@@]43C)[C@@H]2CC[C@]12O[C@@H]1C[C@H](C)CN[C@H]1[C@H]2C`, for which the half-maximal activity concentration (AC50) is 44.8 µM (active). Turning to `CCCCCCCCCC[N+](C)(C)CCCCCCCCCC`, the AC50 was 39.7 µM (active). On to `ClC(Cl)=C(c1ccc(Cl)cc1)c1ccc(Cl)cc1`, for which the call was inactive.

`Clc1ccc(Cl)cc1`: the compound was classed as inactive. As for `Cc1cccc(C)c1N`, the outcome was inactive. The same measure, in the same setting: the result for `O=C(NC(=O)c1c(F)cccc1F)Nc1cc(Cl)c(OC(F)(F)C(F)F)c(Cl)c1` reads “inactive”. As to `CCC(C)c1cc([N+](=O)[O-])cc([N+](=O)[O-])c1O` (stereo not given), the half-maximal activity concentration (AC50) was 0.346 µM (active).

Turning to `CCCN(CCC)N=O`, the result was inactive.
